# Bioassay records: PubChem, Broad Institute
# aSyn 5UTR act – Activators via SNCA 5'UTR binding, MLPCN; 300,000 compounds, 7.1% hits; activity score, % (tested at 7.5 µM), hits read low; alpha-synuclein 5'UTR reporter, activators screen; AID 1814, 2009; in the data active = activity score below about -60%
# Starred values were filed as active, the others as inactive. The list is a sample of the results.
SMILES,aSyn 5UTR act
O=C(Nc1ccccc1F)c1ccc(C(=O)c2ccccc2)cc1,-100.1*
O=C(NC1CC1)c1ccc(-c2nc3ccccc3s2)s1,96.3
O=C(Nc1ccc(Br)cc1)N1CCCCCC1,-144.3*
Cc1ccc(N=Nc2c(O)n(CN3CCOCC3)c3ccccc23)cc1,-115.5*
O=C(Nc1nc2ccc([N+](=O)[O-])cc2s1)c1ccco1,-74.1*
Cc1cc(C)nc(NC(=O)/C=C/c2ccc(Cl)cc2Cl)c1,-129.2*
CCN(CC)C(=O)CSc1nc(N)c2c3c(sc2n1)CC(C)CC3 (centres undefined),-85.1*
Cc1cc(C)c2c(N)c(C(=O)Nc3cccc(C)c3C)sc2n1,-268.2*
CCCn1nnc(NC(=O)c2ccc(OC)cc2)n1,-121.4*
CCOC(=O)c1cc2c(s1)-c1c(C)cccc1OC2,-163.7*
CCOc1ccc(-c2nnc(SCC(=O)N3CCCC3)o2)cc1,-101.3*
CCn1c(SCC(=O)Nc2ccc(C(C)=O)cc2)nc2nc3c(cc2c1=O)COC(C)(C)C3,-83.1*
Nc1ccc2c(c1Cl)C(=O)c1ccc(N)c(Cl)c1C2=O,-88.0*
O=c1cc2[nH]c3ccccc3c(=O)n2nc1-c1ccccc1,-125.2*
CC(=O)Nc1ccc(NC(=O)Nc2cccc(Cl)c2)cc1,-79.2*
Cc1ccc(C(=O)NNC(=O)c2ccco2)cc1,-69.2*
Cc1cc(NC(=O)c2ccccc2F)ncc1NC(=O)c1cccs1,-63.0*
O=C(NC(=S)Nc1cccc(F)c1)c1cccc([N+](=O)[O-])c1,-109.1*
CCOc1ccc(S(=O)(=O)NCc2ccccn2)cc1NC(=O)c1ccccc1F,75.6
Cc1c(OCc2ccc([N+](=O)[O-])cc2)ccc2c3c(c(=O)oc12)CCC3,-114.2*
N#C/C(=C/c1ccc(N2CCOCC2)o1)C(=O)Nc1ccccc1,-152.5*
O=C1CCC/C(=N/NC(=O)c2sc3ccccc3c2Cl)C1,-89.7*
COCCNc1oc(-c2ccc(Cl)cc2)nc1C#N,-161.7*
Cc1nn(C)c(C)c1CNC(=O)Nc1ccc(Cl)cc1,-88.7*
C=CCc1ccc(OC(=O)NC2CCCCC2)c(OC)c1,-106.2*
SMILES,aSyn 5UTR act
Nc1cc(N)nc(SCCOc2ccccc2)n1,-69.4*
Cc1ccc(C)c2nc3sc(C(=O)N4CCOCC4)c(N)c3cc12,-128.8*
COc1ccc(NC(=O)c2cnc3sccn3c2=O)cc1,-132.8*
Cc1cc(C(=O)N/N=C/c2c[nH]c3ccccc23)cs1,-73.8*
N/C(=N\N=C\c1cccc([N+](=O)[O-])c1)c1nonc1N,-150.3*
Oc1ccc(-c2csc(NCc3ccco3)n2)cc1,-176.9*
Cc1nc2ccccc2c(=O)n1/N=C/c1cn(-c2ccccc2)nc1-c1cccs1,-67.4*
CN(C)c1ccc(NC(=O)/C=C/c2ccccc2Cl)cc1,-161.1*
c1ccc(-n2nc3c(ccc4cnnc43)[nH]2)cc1,-128.7*
O=C(Nc1cccnc1)Nc1ccccc1Cl,-71.8*
Cc1ccc(-c2csc(NC(=O)c3ccc(F)cc3)c2C(=O)O)cc1,-105.2*
CCOC(=O)C1(CCCc2ccccc2)CCN(Cc2cnc(C)s2)CC1,-62.5*
O=C(N/N=C/c1ccc(F)cc1)c1ccccc1,-151.7*
N#C/C(=C\c1cccnc1)c1nc2ccccc2[nH]1,-86.0*
Cc1cccc(N2CCN(C(=O)CN3C(=O)C4CC=CCC4C3=O)CC2)c1C (centres undefined),-113.3*
CCOc1ccc(-c2cc(C(=O)OC)[nH]n2)cc1,-103.2*
NC(=O)c1cnn(-c2cc(Oc3ccccc3)ncn2)c1N,-66.3*
CCOC(=O)c1sc(=NC(=O)COc2ccccc2)n(C)c1C,-90.1*
O=C(/C=C/c1ccco1)Nc1ccccc1C(=O)O,-116.8*
c1ccc(C2CCC3(CC2)Oc2ccccc2C2CC(c4cccnc4)=NN23)cc1 (centres undefined),-85.6*
COc1ccccc1OCc1csc(NC(=O)c2ccco2)n1,-107.7*
CCOc1cnc(-c2ccc(OC)cc2)o1,-106.0*
CC(/C=C/c1ccccc1)=N\Nc1ccccc1[N+](=O)[O-],-149.9*
COc1cc(C)ccc1OCCCOc1ccccc1Cl,-207.3*
Nc1nc(NC(=O)c2cccs2)nn1-c1ccccc1,-115.3*
SMILES,aSyn 5UTR act
COCc1cc(C)nc(SCC(=O)Nc2ccc3c(c2)OCO3)c1C#N,-70.4*
O=C(Nc1csc([N+](=O)[O-])c1)Nc1ccccc1Cl,-88.6*
CC(=O)c1ccc(NC(=O)c2cc(Cl)sc2Cl)cc1,-155.8*
O=C(COc1cc(Cl)ccc1Cl)Nc1ccc2c(c1)CCC2,-64.4*
c1coc(CNc2nc(-c3cccs3)cs2)c1,107.4
CCCCN(CC)CCNC(=O)c1cc2c(=O)n(CC)c3ccccc3c2s1,-274.3*
CCc1ccc(NC(=O)c2ccccc2SC)cc1,-177.4*
CN(C)CCNC(=O)C(=O)Nc1ccc2c(c1)N(S(=O)(=O)c1cccs1)CCC2,-63.2*
S=C(NCCc1ccccc1)Nc1ccccn1,-140.6*
CCc1ccc(CNC(=O)Cc2ccc(NC(=O)C3=C(C)OCCS3)cc2)cc1,65.8
Cc1ccc(-c2nn3cnnc3c3ccccc23)cc1C,64.2
CCCCCC(=O)Nc1ccc(N2CCN(CC)CC2)c(Cl)c1,-152.1*
Cc1ccc2nc(SC(C)C(=O)N3CCCC3)[nH]c2c1 (centres undefined),-75.4*
CN(Cc1c(F)cccc1Cl)C(=O)CNC(=O)c1sc2ccccc2c1Cl,-66.4*
O=[N+]([O-])c1ccccc1CSc1nc2ccccc2o1,-193.4*
O=C(Nc1cc(C(F)(F)F)ccc1N1CCOCC1)c1ccc2ccccc2n1,-80.2*
c1ccc(OCCSc2nc3ccccc3[nH]2)cc1,-127.6*
CSc1cccc(NC(=O)c2cnccn2)c1,-68.5*
CN(C)CCNC(=O)c1csc(Nc2cccc3ccccc23)n1,57.2
CCc1ccc(C(=O)Nc2ccc3nc(C)ccc3c2)cc1,-177.5*
CSc1cccc(NC(=S)Nc2ccc(F)cc2)c1,-196.4*
C/C(=N\O)c1ccc2c3c([nH]c2c1)CCCC3,-79.8*
CN(C)c1ccc(-c2nc3cc(N)ccc3o2)cc1,93.4
Cc1ccccc1NC(=O)/C=C/c1ccc([N+](=O)[O-])s1,-80.4*
CC(=O)N1CCN=C1SCc1ccc(C(F)(F)F)cc1,-84.8*
SMILES,aSyn 5UTR act
O=C(NN=C1CCCC1)c1ccn[nH]1,-76.5*
COc1ccc(S(=O)(=O)NCc2ccccn2)cc1NC(=O)c1ccccc1,-62.3*
COc1ccc(NC(=O)c2cccc([N+](=O)[O-])c2)cc1,-105.0*
O=[N+]([O-])c1ccc(O)c(/C=N/Nc2ccccn2)c1,95.2
CC(C)(C)NC(=O)COc1ccc(-c2ccccc2)cc1,-110.5*
Clc1ccccc1-c1nnc(-c2ccc3c(c2)OCO3)o1,-82.4*
Cc1cccc2sc(N(CCN(C)C)C(=O)c3cc(Cl)sc3Cl)nc12,-85.3*
CCc1c(C(=O)Nc2nnc(C3CC3)s2)csc1C,-118.6*
CC(Nc1ccc2c(c1)OCCO2)C(=O)N1CCc2ccccc21 (centres undefined),-64.6*
Cc1cc(CNC(=O)COc2ccccc2F)c2ccccc2n1,-95.6*
CCOC(=O)c1cn[nH]c1NC(=S)Nc1ccc(Cl)cc1,-66.3*
CCCCCC(=O)Nc1nc2ccccc2[nH]1,-176.5*
